PubChem BioAssay AID1159580 (chemical genetic matrix, 2015)
The campaign covered roughly 5,500 compounds. About 2,000 (36%) were called active. Another 18% or so got no clear call; they are omitted. Rule as the data show it: active = normalized growth mostly below about 0.91 (no sharp cut-off); inconclusive = no clear call, values can overlap the other calls; inactive = mostly above about 0.92. The list shows a part of the results.

Experiment: chemical genetic growth profiling, strain panel (AID 1159580);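 also: tested at 20 µM; growth read once vehicle control cultures reached saturation at 30 °C; 1 = growth at the plate median or of vehicle wells; lower values mean less growth of the strain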
Conditions: S. cerevisiae deletion strains, growth OD

Measured: normalized growth

C=C1CCC(OC(C)=O)/C(C)=C/C[C@@H]2[C@@H]1CC2(C)C (some centres undefined)
inactive: locus YAL021C, strain ccr4, hits give low values 1.01 | locus YAL026C, strain drs2, hits give low values 1.01 | locus YAL030W, strain snc1, hits give low values 1.01 | locus YBL061C, strain skt5, hits give low values 1.01 | locus YBR009C, strain hhf1, hits give low values 1.01 | locus YBR021W, strain FUR4, hits give low values 1.02 | locus YBR023C, strain chs3, hits give low values 1.01 | locus YBR171W, strain sec66, hits give low values 1 | locus YBR229C, strain ROT2, hits give low values 1 | locus YBR231C, strain swc5, hits give low values 1.01 | locus YBR279W, strain paf1, hits give low values 1.01 | locus YCL011C, strain gbp2, hits give low values 1.02 | locus YCL016C, strain dcc1, hits give low values 1.01 | locus YCL029C, strain bik1, hits give low values 1.03 | locus YCL061C, strain MRC1, hits give low values 1.01 | locus YCL069W, strain vba3, hits give low values 1.01 | locus YCR088W, strain abp1, hits give low values 1.01 | locus YDL005C, strain med2, hits give low values 1.01 | locus YDL035C, strain GPR1, hits give low values 1.01 | locus YDL040C, strain nat1, hits give low values 1.01 | locus YDL074C, strain BRE1, hits give low values 1.02 | locus YDL101C, strain DUN1, hits give low values 1.02 | locus YDL185W, strain tfp1, hits give low values 1.03 | locus YDL192W, strain arf1, hits give low values 1.02 | locus YDR001C, strain nth1, hits give low values 1 | locus YDR069C, strain doa4, hits give low values 1.03 | locus YDR101C, strain arx1, hits give low values 0.983 | locus YDR137W, strain rgp1, hits give low values 0.929 | locus YDR159W, strain sac3, hits give low values 1.02 | locus YDR162C, strain NBP2, hits give low values 0.997 | locus YDR195W, strain ref2 1.02 | locus YDR297W, strain sur2, hits give low values 1.02 | locus YDR318W, strain mcm21, hits give low values 1.03 | locus YDR334W, strain swr1, hits give low values 1.01 | locus YDR335W, strain msn5, hits give low values 1.01 | locus YDR388W, hits give low values 1.02 | locus YDR392W, strain spt3, hits give low values 0.812 | locus YDR502C, strain sam2, hits give low values 1.03 | locus YEL003W, strain gim4, hits give low values 1.02 | locus YEL037C, strain rad23, hits give low values 1.01 | locus YEL061C, strain CIN8 (second series), hits give low values 1.02 | locus YER015W, strain faa2, hits give low values 1.01 | locus YER016W, strain bim1, hits give low values 1.01 | locus YER110C, hits give low values 1.03 | locus YER111C, strain swi4, hits give low values 1.01 | locus YER155C, strain BEM2 (second series), hits give low values 1.03 | locus YER155C, strain BEM2, hits give low values 1.02 | locus YER167W, strain BCK2, hits give low values 1.01 | locus YFR010W, strain ubp6, hits give low values 1.01 | locus YGL078C, strain dbp3, hits give low values 1.04 | locus YGL086W, strain mad1, hits give low values 1.01 | locus YGL167C, strain pmr1, hits give low values 1.02 | locus YGL173C, strain kem1, hits give low values 1.01 | locus YGL227W, strain vid30, hits give low values 1.03 | locus YGL240W, strain doc1, hits give low values 1.01 | locus YGL248W, strain PDE1, hits give low values 1.01 | locus YGL253W, strain hxk2, hits give low values 1.01 | locus YGR078C, strain PAC10, hits give low values 1.03 | locus YGR135W, strain pre9, hits give low values 1.05 | locus YGR252W, strain gcn5, hits give low values 1.05 | locus YHR013C, strain ard1, hits give low values 1 | locus YHR027C, strain rpn1, hits give low values 1.01 | locus YHR030C, strain SLT2, hits give low values 1.01 | locus YHR079C, strain IRE1 (second series), hits give low values 1.02 | locus YHR094C, strain hxt1, hits give low values 1.01 | locus YHR129C, strain ARP1, hits give low values 1.01 | locus YHR142W, strain chs7, hits give low values 0.987 | locus YHR200W, strain rpn10, hits give low values 1 | locus YIL066C, strain RNR3, hits give low values 1 | locus YIL073C, strain SPO22, hits give low values 1.06 | locus YIL125W, strain kgd1, hits give low values 1 | locus YIR030C, strain dcg1, hits give low values 1.02 | locus YJL092W, strain hpr5, hits give low values 1.01 | locus YJL095W, strain BCK1 (second series), hits give low values 1.01 | locus YJL095W, strain BCK1, hits give low values 1.02 | locus YJL115W, strain asf1, hits give low values 1.01 | locus YJL129C, strain trk1, hits give low values 0.976 | locus YJL134W, strain LCB3, hits give low values 1.01 | locus YJL154C, strain vps35, hits give low values 1.01 | locus YJL164C, strain tpk1, hits give low values 1.01 | locus YJL166W, strain qcr8, hits give low values 1 | locus YJL168C, strain set2, hits give low values 1.02 | locus YJL187C, strain SWE1 (second series), hits give low values 1.05 | locus YJL187C, strain SWE1, hits give low values 1.01 | locus YJR075W, strain HOC1, hits give low values 1.02 | locus YKL009W, strain mrt4, hits give low values 1 | locus YKL068W, hits give low values 1.01 | locus YKL085W, strain MDH1 (second series), hits give low values 1.02 | locus YKL085W, strain MDH1, hits give low values 1.02 | locus YKL160W, strain elf1, hits give low values 1 | locus YKL190W, strain CNB1, hits give low values 1.01 | locus YKR001C, strain vps1, hits give low values 0.996 | locus YKR026C, strain gcn3, hits give low values 0.987 | locus YKR091W, strain srl3, hits give low values 1.01 | locus YLL001W, strain dnm1, hits give low values 1.02 | locus YLL026W, hits give low values 1.02 | locus YLL041C, strain sdh2, hits give low values 1.01 | locus YLR027C, strain aat2, hits give low values 1 | locus YLR039C, strain RIC1, hits give low values 0.957 | locus YLR058C, strain SHM2, hits give low values 1 | locus YLR102C, strain apc9, hits give low values 1 | locus YLR221C, strain rsa3, hits give low values 1.01 | locus YLR258W, strain gsy2, hits give low values 1.01 | locus YLR262C, strain YPT6 (second series), hits give low values 0.905 | locus YLR262C, strain YPT6, hits give low values 0.932 | locus YLR268W, strain sec22, hits give low values 0.995 | locus YLR320W, strain mms22, hits give low values 0.972 | locus YLR342W, strain FKS1, hits give low values 1.01 | locus YLR357W, strain rsc2, hits give low values 1.01 | locus YLR370C, strain arc18, hits give low values 1.01 | locus YLR371W, strain rom2, hits give low values 1.03 | locus YLR384C, strain iki3, hits give low values 0.999 | locus YLR418C, strain cdc73, hits give low values 1.06 | locus YML016C, strain PPZ1, hits give low values 1.02 | locus YML032C, strain rad52, hits give low values 0.995 | locus YML120C, strain ndi1, hits give low values 1.02 | locus YML124C, strain tub3, hits give low values 1.01 | locus YMR058W, strain fet3, hits give low values 1.01 | locus YMR078C, strain ctf18, hits give low values 1.03 | locus YMR125W, strain sto1, hits give low values 1.02 | locus YMR129W, hits give low values 1.01 | locus YMR205C, strain PFK2, hits give low values 0.996 | locus YMR223W, strain ubp8, hits give low values 1.02 | locus YMR231W, strain pep5, hits give low values 1.01 | locus YMR307W, strain GAS1, hits give low values 0.973 | locus YNL067W, strain RPL9B, hits give low values 1.02 | locus YNL071W, strain lat1, hits give low values 0.99 | locus YNL209W, strain ssb2, hits give low values 1.02 | locus YNL233W, strain BNI4, hits give low values 1.04 | locus YNL248C, strain rpa49, hits give low values 0.997 | locus YNL250W, strain rad50, hits give low values 1.07 | locus YNL271C, strain bni1, hits give low values 1.01 | locus YNL298W, strain CLA4, hits give low values 1.01 | locus YNL307C, strain MCK1, hits give low values 1.02 | locus YNL322C, strain KRE1 (second series), hits give low values 1.02 | locus YNL322C, strain KRE1, hits give low values 1.01 | locus YNR049C, strain mso1, hits give low values 1.02 | locus YNR052C, strain pop2, hits give low values 1.03 | locus YOL012C, strain htz1 1.04 | locus YOL147C, strain pex11, hits give low values 1.02 | locus YOR001W, strain rrp6, hits give low values 1.02 | locus YOR061W, strain CKA2, hits give low values 1 | locus YOR069W, strain VPS5, hits give low values 1.01 | locus YOR070C, strain gyp1, hits give low values 1 | locus YOR080W, strain dia2, hits give low values 1.01 | locus YOR083W, strain WHI5, hits give low values 1.01 | locus YOR106W, strain vam3, hits give low values 0.994 | locus YOR136W, strain idh2, hits give low values 0.997 | locus YOR144C, strain elg1, hits give low values 1.01 | locus YOR184W, strain ser1, hits give low values 0.992 | locus YOR265W, strain rbl2, hits give low values 1.01 | locus YOR270C, strain vph1, hits give low values 0.909 | locus YOR290C, strain snf2, hits give low values 0.963 | locus YOR316C, strain cot1, hits give low values 1.02 | locus YPL051W, strain arl3, hits give low values 0.994 | locus YPL055C, strain LGE1, hits give low values 1.04 | locus YPL078C, strain atp4, hits give low values 1 | locus YPL106C, strain sse1, hits give low values 1.05 | locus YPL240C, strain hsp82, hits give low values 1.01 | locus YPR119W, strain clb2, hits give low values 1.01 | locus YPR141C, strain kar3, hits give low values 1.02 | locus YPR163C, strain tif3, hits give low values 1 | locus YPR167C, strain met16, hits give low values 1.02 | strain wtn01, hits give low values 1
